Laboratory results from article PMC11062922 (Nature Chemical Biology, 2023).
Like-named read-outs stand apart in the source and are kept apart here.

Tests used:
Settings in all cases: read-out: apparent Kd, n = 1
MAP2K2 = test system: MAP2K2
MAP2K6 = test system: MAP2K6
MAP4K2 = test system: MAP4K2
[1] = compound concentrations:100 nM and 1000 nM (sheet 'Lestaurtinib' of Supplementary Table 1),run:Lestaurtinib_02752_R3,Plate:MR025
[2] = compound concentrations:100 nM and 1000 nM (sheet 'Lestaurtinib' of Supplementary Table 1),run:Lestaurtinib_02765_R1,Plate:MR026
[3] = compound concentrations:100 nM and 1000 nM (sheet 'Lestaurtinib' of Supplementary Table 1),run:Lestaurtinib_02768_R1,Plate:MR028
[4] = compound concentrations:100 nM and 1000 nM (sheet 'Lestaurtinib' of Supplementary Table 1),run:Lestaurtinib_02795_R1,Plate:MR022
[5] = compound concentrations:100 nM and 1000 nM (sheet 'Lestaurtinib' of Supplementary Table 1),run:Lestaurtinib_02802_R2,Plate:MR029
[6] = compound concentrations:100 nM and 1000 nM (sheet 'Lestaurtinib' of Supplementary Table 1),run:Lestaurtinib_02802_R3,Plate:MR029
[7] = compound concentrations:100 nM and 1000 nM (sheet 'Lestaurtinib' of Supplementary Table 1),run:Lestaurtinib_03252_R2,Plate:MR032
[8] = compound concentrations:100 nM and 1000 nM (sheet 'Lestaurtinib' of Supplementary Table 1),run:Lestaurtinib_02339_R2,Plate:MR001
[9] = compound concentrations:100 nM and 1000 nM (sheet 'Lestaurtinib' of Supplementary Table 1),run:Lestaurtinib_02364_R2,Plate:MR002

Lestaurtinib
potency estimated from few doses (MAP2K2; [1]): 1310 nM | potency estimated from few doses (MAP2K2; [2]): 722 nM | potency estimated from few doses (MAP2K2; compound concentrations:100 nM and 1000 nM (sheet 'Lestaurtinib' of Supplementary Table 1),run:Lestaurtinib_02766_R2,Plate:MR027): 959 nM | potency estimated from few doses (MAP2K2; compound concentrations:100 nM and 1000 nM (sheet 'Lestaurtinib' of Supplementary Table 1),run:Lestaurtinib_02766_R3,Plate:MR027): 1320 nM | potency estimated from few doses (MAP2K2; [3]): 1590 nM | potency estimated from few doses (MAP2K2; [4]): 925 nM | potency estimated from few doses (MAP2K2; compound concentrations:100 nM and 1000 nM (sheet 'Lestaurtinib' of Supplementary Table 1),run:Lestaurtinib_02795_R2,Plate:MR022): 722 nM | potency estimated from few doses (MAP2K2; [5]): 958 nM | potency estimated from few doses (MAP2K2; [6]): 1490 nM | potency estimated from few doses (MAP2K2; compound concentrations:100 nM and 1000 nM (sheet 'Lestaurtinib' of Supplementary Table 1),run:Lestaurtinib_02896_R2,Plate:MR030): 744 nM | potency estimated from few doses (MAP2K2; compound concentrations:100 nM and 1000 nM (sheet 'Lestaurtinib' of Supplementary Table 1),run:Lestaurtinib_02896_R3,Plate:MR030): 804 nM | potency estimated from few doses (MAP2K2; compound concentrations:100 nM and 1000 nM (sheet 'Lestaurtinib' of Supplementary Table 1),run:Lestaurtinib_03172_R3,Plate:MR031): 475 nM | potency estimated from few doses (MAP2K2; [7]): 790 nM | potency estimated from few doses (MAP2K2; compound concentrations:100 nM and 1000 nM (sheet 'Lestaurtinib' of Supplementary Table 1),run:Lestaurtinib_03260_R2,Plate:MR033): 1600 nM | potency estimated from few doses (MAP2K6; [8]): 162 nM | potency estimated from few doses (MAP2K6; compound concentrations:100 nM and 1000 nM (sheet 'Lestaurtinib' of Supplementary Table 1),run:Lestaurtinib_02339_R3,Plate:MR001): 96.9 nM | potency estimated from few doses (MAP2K6; [9]): 135 nM | potency estimated from few doses (MAP2K6; compound concentrations:100 nM and 1000 nM (sheet 'Lestaurtinib' of Supplementary Table 1),run:Lestaurtinib_02367_R1,Plate:MR003): 158 nM | potency estimated from few doses (MAP2K6; compound concentrations:100 nM and 1000 nM (sheet 'Lestaurtinib' of Supplementary Table 1),run:Lestaurtinib_02367_R2,Plate:MR003): 190 nM | potency estimated from few doses (MAP2K6; compound concentrations:100 nM and 1000 nM (sheet 'Lestaurtinib' of Supplementary Table 1),run:Lestaurtinib_02367_R3,Plate:MR003): 165 nM | potency estimated from few doses (MAP2K6; compound concentrations:100 nM and 1000 nM (sheet 'Lestaurtinib' of Supplementary Table 1),run:Lestaurtinib_02381_R1,Plate:MR004): 175 nM | potency estimated from few doses (MAP2K6; compound concentrations:100 nM and 1000 nM (sheet 'Lestaurtinib' of Supplementary Table 1),run:Lestaurtinib_02407_R2,Plate:MR005): 137 nM | potency estimated from few doses (MAP2K6; compound concentrations:100 nM and 1000 nM (sheet 'Lestaurtinib' of Supplementary Table 1),run:Lestaurtinib_02422_R3,Plate:MR006): 151 nM | potency estimated from few doses (MAP2K6; compound concentrations:100 nM and 1000 nM (sheet 'Lestaurtinib' of Supplementary Table 1),run:Lestaurtinib_02437_R1,Plate:MR007): 184 nM | potency estimated from few doses (MAP2K6; compound concentrations:100 nM and 1000 nM (sheet 'Lestaurtinib' of Supplementary Table 1),run:Lestaurtinib_02437_R2,Plate:MR007): 189 nM | potency estimated from few doses (MAP2K6; compound concentrations:100 nM and 1000 nM (sheet 'Lestaurtinib' of Supplementary Table 1),run:Lestaurtinib_02437_R3,Plate:MR007): 22.9 nM | potency estimated from few doses (MAP2K6; compound concentrations:100 nM and 1000 nM (sheet 'Lestaurtinib' of Supplementary Table 1),run:Lestaurtinib_02438_R3,Plate:MR008): 132 nM | potency estimated from few doses (MAP2K6; compound concentrations:100 nM and 1000 nM (sheet 'Lestaurtinib' of Supplementary Table 1),run:Lestaurtinib_02443_R2,Plate:MR009): 140 nM | potency estimated from few doses (MAP2K6; compound concentrations:100 nM and 1000 nM (sheet 'Lestaurtinib' of Supplementary Table 1),run:Lestaurtinib_02473_R1,Plate:MR010): 176 nM | potency estimated from few doses (MAP2K6; compound concentrations:100 nM and 1000 nM (sheet 'Lestaurtinib' of Supplementary Table 1),run:Lestaurtinib_02473_R2,Plate:MR010): 144 nM | potency estimated from few doses (MAP2K6; compound concentrations:100 nM and 1000 nM (sheet 'Lestaurtinib' of Supplementary Table 1),run:Lestaurtinib_02482_R1,Plate:MR011): 212 nM | potency estimated from few doses (MAP2K6; compound concentrations:100 nM and 1000 nM (sheet 'Lestaurtinib' of Supplementary Table 1),run:Lestaurtinib_02482_R3,Plate:MR011): 254 nM | potency estimated from few doses (MAP2K6; compound concentrations:100 nM and 1000 nM (sheet 'Lestaurtinib' of Supplementary Table 1),run:Lestaurtinib_02487_R1,Plate:MR012): 142 nM | potency estimated from few doses (MAP2K6; compound concentrations:100 nM and 1000 nM (sheet 'Lestaurtinib' of Supplementary Table 1),run:Lestaurtinib_02487_R2,Plate:MR012): 190 nM | potency estimated from few doses (MAP2K6; compound concentrations:100 nM and 1000 nM (sheet 'Lestaurtinib' of Supplementary Table 1),run:Lestaurtinib_02487_R3,Plate:MR012): 157 nM | potency estimated from few doses (MAP2K6; compound concentrations:100 nM and 1000 nM (sheet 'Lestaurtinib' of Supplementary Table 1),run:Lestaurtinib_02496_R1,Plate:MR013): 146 nM | potency estimated from few doses (MAP2K6; compound concentrations:100 nM and 1000 nM (sheet 'Lestaurtinib' of Supplementary Table 1),run:Lestaurtinib_02496_R2,Plate:MR013): 132 nM | potency estimated from few doses (MAP2K6; compound concentrations:100 nM and 1000 nM (sheet 'Lestaurtinib' of Supplementary Table 1),run:Lestaurtinib_02566_R1,Plate:MR014): 207 nM | potency estimated from few doses (MAP2K6; compound concentrations:100 nM and 1000 nM (sheet 'Lestaurtinib' of Supplementary Table 1),run:Lestaurtinib_02566_R2,Plate:MR014): 121 nM | potency estimated from few doses (MAP2K6; compound concentrations:100 nM and 1000 nM (sheet 'Lestaurtinib' of Supplementary Table 1),run:Lestaurtinib_02572_R2,Plate:MR015): 149 nM | potency estimated from few doses (MAP2K6; compound concentrations:100 nM and 1000 nM (sheet 'Lestaurtinib' of Supplementary Table 1),run:Lestaurtinib_02572_R3,Plate:MR015): 193 nM | potency estimated from few doses (MAP2K6; compound concentrations:100 nM and 1000 nM (sheet 'Lestaurtinib' of Supplementary Table 1),run:Lestaurtinib_02577_R2,Plate:MR016): 158 nM | potency estimated from few doses (MAP2K6; compound concentrations:100 nM and 1000 nM (sheet 'Lestaurtinib' of Supplementary Table 1),run:Lestaurtinib_02584_R3,Plate:MR017): 243 nM | potency estimated from few doses (MAP2K6; compound concentrations:100 nM and 1000 nM (sheet 'Lestaurtinib' of Supplementary Table 1),run:Lestaurtinib_02601_R1,Plate:MR018): 172 nM | potency estimated from few doses (MAP2K6; compound concentrations:100 nM and 1000 nM (sheet 'Lestaurtinib' of Supplementary Table 1),run:Lestaurtinib_02601_R3,Plate:MR018): 321 nM | potency estimated from few doses (MAP2K6; compound concentrations:100 nM and 1000 nM (sheet 'Lestaurtinib' of Supplementary Table 1),run:Lestaurtinib_02606_R2,Plate:MR019): 140 nM | potency estimated from few doses (MAP2K6; compound concentrations:100 nM and 1000 nM (sheet 'Lestaurtinib' of Supplementary Table 1),run:Lestaurtinib_02606_R3,Plate:MR019): 180 nM | potency estimated from few doses (MAP2K6; compound concentrations:100 nM and 1000 nM (sheet 'Lestaurtinib' of Supplementary Table 1),run:Lestaurtinib_02624_R2,Plate:MR020): 154 nM | potency estimated from few doses (MAP2K6; compound concentrations:100 nM and 1000 nM (sheet 'Lestaurtinib' of Supplementary Table 1),run:Lestaurtinib_02624_R3,Plate:MR020): 149 nM | potency estimated from few doses (MAP2K6; compound concentrations:100 nM and 1000 nM (sheet 'Lestaurtinib' of Supplementary Table 1),run:Lestaurtinib_02724_R1,Plate:MR021): 141 nM | potency estimated from few doses (MAP2K6; compound concentrations:100 nM and 1000 nM (sheet 'Lestaurtinib' of Supplementary Table 1),run:Lestaurtinib_02724_R2,Plate:MR021): 113 nM | potency estimated from few doses (MAP2K6; compound concentrations:100 nM and 1000 nM (sheet 'Lestaurtinib' of Supplementary Table 1),run:Lestaurtinib_02724_R3,Plate:MR021): 151 nM | potency estimated from few doses (MAP2K6; compound concentrations:100 nM and 1000 nM (sheet 'Lestaurtinib' of Supplementary Table 1),run:Lestaurtinib_02741_R1,Plate:MR023): 92.6 nM | potency estimated from few doses (MAP2K6; compound concentrations:100 nM and 1000 nM (sheet 'Lestaurtinib' of Supplementary Table 1),run:Lestaurtinib_02741_R2,Plate:MR023): 113 nM | potency estimated from few doses (MAP2K6; compound concentrations:100 nM and 1000 nM (sheet 'Lestaurtinib' of Supplementary Table 1),run:Lestaurtinib_02741_R3,Plate:MR023): 130 nM | potency estimated from few doses (MAP2K6; compound concentrations:100 nM and 1000 nM (sheet 'Lestaurtinib' of Supplementary Table 1),run:Lestaurtinib_02748_R2,Plate:MR024): 231 nM | potency estimated from few doses (MAP2K6; compound concentrations:100 nM and 1000 nM (sheet 'Lestaurtinib' of Supplementary Table 1),run:Lestaurtinib_02748_R3,Plate:MR024): 190 nM | potency estimated from few doses (MAP2K6; [1]): 175 nM | potency estimated from few doses (MAP2K6; [2]): 218 nM | potency estimated from few doses (MAP2K6; compound concentrations:100 nM and 1000 nM (sheet 'Lestaurtinib' of Supplementary Table 1),run:Lestaurtinib_02765_R2,Plate:MR026): 200 nM | potency estimated from few doses (MAP2K6; compound concentrations:100 nM and 1000 nM (sheet 'Lestaurtinib' of Supplementary Table 1),run:Lestaurtinib_02765_R3,Plate:MR026): 115 nM | potency estimated from few doses (MAP2K6; [3]): 183 nM | potency estimated from few doses (MAP2K6; [4]): 143 nM | potency estimated from few doses (MAP2K6; [5]): 180 nM | potency estimated from few doses (MAP2K6; [6]): 440 nM | potency estimated from few doses (MAP2K6; compound concentrations:100 nM and 1000 nM (sheet 'Lestaurtinib' of Supplementary Table 1),run:Lestaurtinib_03172_R1,Plate:MR031): 154 nM | potency estimated from few doses (MAP2K6; [7]): 296 nM | potency estimated from few doses (MAP2K6; compound concentrations:100 nM and 1000 nM (sheet 'Lestaurtinib' of Supplementary Table 1),run:Lestaurtinib_03260_R1,Plate:MR033): 161 nM | potency estimated from few doses (MAP2K6; compound concentrations:100 nM and 1000 nM (sheet 'Lestaurtinib' of Supplementary Table 1),run:Lestaurtinib_03260_R3,Plate:MR033): 140 nM | potency estimated from few doses (MAP4K2; compound concentrations:100 nM and 1000 nM (sheet 'Lestaurtinib' of Supplementary Table 1),run:Lestaurtinib_02339_R1,Plate:MR001): 329 nM | potency estimated from few doses (MAP4K2; [8]): 231 nM | potency estimated from few doses (MAP4K2; compound concentrations:100 nM and 1000 nM (sheet 'Lestaurtinib' of Supplementary Table 1),run:Lestaurtinib_02364_R1,Plate:MR002): 180 nM | potency estimated from few doses (MAP4K2; [9]): 196 nM
